Results published in PubChem BioAssay.
The source made the active and inactive calls.

test system: PRMT1 (protein arginine N-methyltransferase 1); assay: PRMT1 binders on small-molecule microarrays, primary screen, biochemical, small-molecule microarray, 635 nm fluorescence (AID 1088); settings: small-molecule microarray binding, higher = more signal;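 further: binding of Prmt1 protein to compounds spotted on small-molecule microarray slides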

Row | SMILES | composite z-score
1 | CCOC(=O)C[C@H]1[C@H](OC(=O)Cc2ccc3c(c2)OCO3)[C@@H](NC(=O)C2CCCCC2)c2cc(OCCCO)ccc2N1C(=O)Cc1ccc(OC)cc1 | 1.19
2 | COCCOC(=O)N1C(=O)[C@@]2(c3cc(C#CCC(C(=O)OC)C(=O)OC)ccc31)[C@H](C(=O)N1CCN(c3ncccn3)CC1)[C@H]1C(=O)O[C@H](c3ccccc3)[C@H](c3ccccc3)N1[C@@H]2c1ccc(OCCO)cc1 | 1.55
3 | COc1ccc(C#Cc2ccc3c(c2)[C@]2(C(=O)N3)[C@H](c3ccc(O)cc3)N3[C@H](c4ccccc4)[C@H](c4ccccc4)OC(=O)[C@H]3[C@@H]2C(=O)N2CCCCCCC2)cc1 | 1.55
4 | O=C1OCC=C[C@H]2OC34C=CCN(c5ccc(Cl)cc5)C(=O)[C@H]3N(CCCCCCO)C(=O)[C@@H]4[C@@H]12 (stereo not given in full) | -1.01
5 | O=C1O[C@H](c2ccccc2)[C@H](c2ccccc2)N2[C@H]1[C@@H](C(=O)N1CCN(c3ncccn3)CC1)[C@]1(C(=O)Nc3ccccc31)[C@H]2c1ccc(OCCO)cc1 | 1.56

test system: not listed separately; assay: yeast growth modulation, basal conditions, primary screen, YJM789 clinical isolate, OD600, 24 h (AID 1089);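 further: growth of clinical yeast isolate S. cerevisiae YJM 789 seeded 1000 cells per well; test concentration not given here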; settings: S. cerevisiae YJM789 growth, higher = more signal, called active from +8 up or from −8 down

Row | SMILES | z-score
6 | CCCCCCc1nc(CCCc2cc3c(c(CCCCCC)n2)[Si](C(C)C)(C(C)C)OC3)cc2c1[Si](C(C)C)(C(C)C)OC2 | -0.506 (inactive)
7 | COc1cccc(C(=O)O[C@H]2CC[C@]3(C)C4=C(CCC3C2(C)C)[C@]2(C)CC[C@H]([C@H](C)CCCC(C)C)[C@@]2(C)CC4)c1 (stereo not given in full) | -1.73 (inactive)
8 | O=C1N(CCS(=O)(=O)c2ccccc2)Cc2ccccc2C[C@]12N=C(c1ccc(OCCCO)cc1)O[C@@H]2c1ccccc1 | -0.452 (inactive)
9 | O=C1C2C=CC(C(O)c3cccs3)N(Nc3ccccc3F)C2C(=O)N1c1ccccc1 (stereo not given) | -0.471 (inactive)
10 | COc1ccc(NN2C(C(O)c3ccc(OC)c(OCc4ccccc4)c3)C=CC3C(=O)N(C4CCCCC4)C(=O)C32)cc1 (stereo not given) | -0.352 (inactive)
11 | CCOc1cc(C(O)C2C=CC3C(=O)N(c4ccccc4)C(=O)C3N2Nc2ccc([N+](=O)[O-])cc2)ccc1O (stereo not given) | -0.441 (inactive)
12 | COCCOC(=O)N1C(=O)[C@@]2(c3cc(C#CCNC(N)=O)ccc31)[C@H](C(=O)N1CCN(c3ncccn3)CC1)[C@H]1C(=O)O[C@H](c3ccccc3)[C@H](c3ccccc3)N1[C@@H]2c1ccccc1OCCO | 2.12 (inactive)
13 | C=CC[C@]1(C(=O)N2CCOCC2)N=C(c2ccc(OCCCO)cc2)O[C@H]1c1ccccc1 | -1.8 (inactive)
14 | CCOC(=O)C1=CC[C@@H](c2ccccc2)N(S(=O)(=O)c2ccc(C)cc2)[C@H]1C(=O)OCC | 0.19 (inactive)
15 | CC=CC(O)C1C=CC2C(=O)N(c3ccccc3)C(=O)C2N1Nc1ccc(C(C)C)cc1 (stereo not given) | 0.842 (inactive)
16 | O=C1OCCC=C[C@H]2OC34C=CCN(c5ccc6ccccc6c5)C(=O)[C@H]3N(CCCCCO)C(=O)[C@@H]4C12 (stereo not given in full) | -0.748 (inactive)
17 | CCOC(=O)C[C@H]1[C@H](OC(=O)c2ccc(C(=O)c3ccccc3)cc2)[C@@H](NC(=O)C2CCCCC2)c2cc(OCCCO)ccc2N1C(=O)c1ccccc1 | -0.326 (inactive)
18 | [N-]=[N+]=Nc1ccccc1[C@@H]1OC(c2ccc(OCCCO)cc2)=N[C@]1(CCS(=O)(=O)c1ccccc1)C(=O)N1CCOCC1 | 1.32 (inactive)
19 | NC(=O)NCC#Cc1ccc2c(c1)[C@]1(C(=O)N2)[C@H](C(=O)N2CCCCCCC2)[C@H]2C(=O)O[C@H](c3ccccc3)[C@H](c3ccccc3)N2[C@@H]1c1ccc(OCCO)cc1 | 1.65 (inactive)
20 | O=C(NCc1ccccc1)[C@]1(CCS(=O)(=O)c2ccccc2)N=C(c2ccc(OCCCO)cc2)O[C@@H]1c1ccccc1 | 0.63 (inactive)
21 | C=C(C(=O)CC[C@H](OC(C)=O)c1ccc(OCCO)cc1)C(C)C | -24.6 (active)
22 | CCCCCN1CC=CC23O[C@@H]4/C=C\CCC(C)OC(=O)C4[C@H]2C(=O)N(CCCCCO)[C@@H]3C1=O (stereo not given in full) | -1.46 (inactive)
23 | O=C1[C@]2(CO)C=C(Br)[C@@H](C[C@@H]2c2ccccc2)[C@@]12CO2 | -0.904 (inactive)

Row | SMILES | z-score
24 | CC(C)C(O)C1C=CC2C(=O)N(c3ccccc3)C(=O)C2N1Nc1ccc(C#N)cc1 (stereo not given) | -0.108 (inactive)
25 | O=C(CS)NCCCCCCNC(=O)[C@H]1C[C@H]2C(=O)N3CCC[C@H]3C(=O)N2[C@H]1c1cccc(OCCO)c1 | -0.319 (inactive)
26 | COCC(=C=CC[C@H](O)c1ccc(OCCO)cc1)C[C@H](O)c1cc(Cl)cc(Cl)c1O | -24.9 (active)
27 | CN1CCC(CCCO)=CC1c1ccc(CN2CCCC2)cc1 (stereo not given) | -1.05 (inactive)
28 | COCCOC(=O)N1C(=O)[C@@]2(c3cc(C#CCC(C(=O)OC)C(=O)OC)ccc31)[C@H](c1ccccc1OCCO)N1[C@H](c3ccccc3)[C@H](c3ccccc3)OC(=O)[C@H]1[C@@H]2C(=O)N1CCc2cc(OC)c(OC)cc2C1 | 0.502 (inactive)
29 | COc1ccc(CCNC(=O)[C@@]2(c3ccc([N+](=O)[O-])cc3)CC(=O)N(CC34CC5CC(CC(C5)C3)C4)[C@@H]2c2ccc(CO)cc2)cc1 | 0.719 (inactive)
30 | Cc1ccccc1C(O)C1C=CC2C(=O)N(C)C(=O)C2N1Nc1ccccc1 (stereo not given) | -0.145 (inactive)
31 | O=C1c2ccccc2[C@@]2(Cc3ccccc3N(Cc3ccccc3)C2=O)[C@H](c2ccc(CO)cc2)N1C1CCCCC1 | -0.676 (inactive)
32 | O=C1O[C@H](c2ccccc2)[C@H](c2ccccc2)N2[C@H]1[C@@H](C(=O)Nc1nc3ccccc3s1)[C@]1(C(=O)Nc3ccccc31)[C@H]2c1ccc(O)cc1 | 0.474 (inactive)
33 | C=C[C@@H](COC(C)=O)N(Cc1ccc([N+](=O)[O-])cc1)S(=O)(=O)c1ccc(Br)cc1 | -0.0928 (inactive)
34 | CC(C)N1C(=O)c2ccccc2[C@@H](C(=O)NCCCN(C)C)[C@@H]1c1ccc(CO)cc1 | -0.545 (inactive)
35 | CC(C)c1ccc(NN2C(C(O)c3cccc(O)c3)C=CC3C(=O)N(c4ccccc4)C(=O)C32)cc1 (stereo not given) | 1.18 (inactive)
36 | CCOC(=O)C[C@H]1[C@H](OC(=O)Cc2ccc3c(c2)OCO3)[C@@H](NC(=O)C2CCCCC2)c2cc(OCCCO)ccc2N1C(=O)Cc1ccc(OC)cc1 | -1.74 (inactive)
37 | COCCOC(=O)N1C(=O)[C@@]2(c3cc(C#CCC(C(=O)OC)C(=O)OC)ccc31)[C@H](C(=O)N1CCN(c3ncccn3)CC1)[C@H]1C(=O)O[C@H](c3ccccc3)[C@H](c3ccccc3)N1[C@@H]2c1ccc(OCCO)cc1 | -0.485 (inactive)
38 | COc1ccc(C#Cc2ccc3c(c2)[C@]2(C(=O)N3)[C@H](c3ccc(O)cc3)N3[C@H](c4ccccc4)[C@H](c4ccccc4)OC(=O)[C@H]3[C@@H]2C(=O)N2CCCCCCC2)cc1 | -1.51 (inactive)
39 | O=C1OCC=C[C@H]2OC34C=CCN(c5ccc(Cl)cc5)C(=O)[C@H]3N(CCCCCCO)C(=O)[C@@H]4[C@@H]12 (stereo not given in full) | -0.88 (inactive)
40 | O=C1O[C@H](c2ccccc2)[C@H](c2ccccc2)N2[C@H]1[C@@H](C(=O)N1CCN(c3ncccn3)CC1)[C@]1(C(=O)Nc3ccccc31)[C@H]2c1ccc(OCCO)cc1 | 2.72 (inactive)
